SMILES strings stand for the structures. Unmarked numbers belong to inactive results. The rule behind the calls is not given here.

The target in this assay is Pantothenate synthetase (Mycobacterium tuberculosis (strain ATCC 25618 / H37Rv)) (UniProt P9WIL5). Description: Coupled enzyme confirmation of inhibitors against recombinant Mtb PanC (AID 375).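 Note: 0% = full reaction with vehicle and 100% = no enzyme background.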 The conditions noted are these: coupled enzyme assay; at 10 µM, stronger effect = higher value.
Pantothenate synthetase (Mycobacterium tuberculosis (strain ATCC 25618 / H37Rv)), sequence (P9WIL5 whole entry, looked up): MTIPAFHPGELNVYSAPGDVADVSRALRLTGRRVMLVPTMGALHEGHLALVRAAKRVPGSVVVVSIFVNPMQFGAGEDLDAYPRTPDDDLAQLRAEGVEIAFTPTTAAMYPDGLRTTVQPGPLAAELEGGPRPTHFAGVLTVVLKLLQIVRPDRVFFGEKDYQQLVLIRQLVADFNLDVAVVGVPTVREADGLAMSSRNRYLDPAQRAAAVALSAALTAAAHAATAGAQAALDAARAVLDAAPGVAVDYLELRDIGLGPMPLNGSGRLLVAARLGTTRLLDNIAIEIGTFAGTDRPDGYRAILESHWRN
Regarding `CCOc1cc(C2C3=C(CCCC3=O)N(C)C3=C2C(=O)CCC3)cc(Cl)c1O`, the inhibition – broadly, how much of the control response was suppressed – is 0%. Turning to `C/C(Cl)=C\Cn1c(NCCc2ccccc2)nc2c1c(=O)n(C)c(=O)n2C`, the inhibition is 1%. Take `CC1(C)CC(=O)C=C(Nc2ccc(F)cc2)C1`: the inhibition was 0%. In the case of `CS(=O)(=O)N(Cc1ccccc1)c1ccc(C(=O)N2CCOCC2)cc1`, the inhibition is 0%. Consider `COc1ccc(-c2nc(CCNC(=O)c3ccco3)cs2)cc1OC`, for which the inhibition is 5%. Consider `COc1ccc(S(=O)(=O)NCCOc2ccccc2)cc1OC`, for which the inhibition is 0%. With `C[C@@H]1C[C@H]2[C@@H]3CCC4=CC(=O)C=C[C@]4(C)[C@@]3(F)[C@@H](O)C[C@]2(C)[C@@]1(O)C(=O)COP(=O)(O)O`, the inhibition was 5%.

Turning to `C[C@@H]1C[C@H]2[C@@H]3C[C@H](F)C4=CC(=O)C=C[C@]4(C)[C@@]3(F)[C@@H](O)C[C@]2(C)[C@@]1(O)C(=O)CO`, the inhibition is 0%. Consider `Cn1c(=N)c(S(=O)(=O)c2ccccc2)cc2c(=O)n3ccccc3nc21`, for which the inhibition was 2%. The result for `O=C(NCCSCc1ccco1)Nc1cccc(Cl)c1` reads 3%; that for `O=C(Cn1cnc2ccccc2c1=O)NCCC(=O)N1CCN(c2ccccc2)CC1`, 0%; that for `COc1cc(OC)c(-c2nn3c(C4CCCCC4)nnc3s2)cc1OC`, 0%.

On to `O=C1C(c2ccncc2)=C(O)c2ccccc21`, for which the inhibition is 0%. For `CCOc1ccc(-c2nnc(N(CC)C(=O)C3CCC3)s2)cc1`, the inhibition is 11%.

With `Clc1cccc(-c2nn3c(Cn4cnc5ccccc54)nnc3s2)c1`, the inhibition is 0%. For `COc1ccc(C2CC(=O)C(C=NCCN3CCOCC3)=C(O)C2)cc1` (stereo not given), the inhibition is 0%. With `Cc1nc2nc(Cc3ccccc3)[nH]n2c(=O)c1Cc1ccccc1`, the inhibition was 5%. The figure for `COc1ccccc1C(=O)Nc1ccc(N2CCN(S(C)(=O)=O)CC2)cc1` is 0%. The result for `Cn1c2c(c(=O)n(C)c1=O)C(CC(=O)Nc1ccccc1)C(=O)N2` (stereo not given) reads 7%. Regarding `CCNCC(O)COCC(O)CNCC` (stereo not given), the inhibition is 0%.

As for `CCOC(=O)c1cc2sc(C)cc2n1CC(=O)NCc1ccc(F)cc1`, the inhibition is 2%.

On to `CN(C)S(=O)(=O)c1ccc(C(=O)N2CCCC2c2nc3ccccc3s2)cc1` (stereo not given), for which the inhibition was 0%. Take `COc1ccc(S(=O)(=O)Nc2ccc(F)c(F)c2)cc1Cl`: the inhibition is 0%. Regarding `COC(=O)c1ccc(NC(=O)CN2CCCC2)cc1`, the inhibition is 0%. For `Cc1c(C(=O)N2CCN(c3ccccc3)CC2)sc2ncnc(N3CCN(c4ccccc4)CC3)c12`, the inhibition was 0%. On to `CCn1cc(C(=O)OCc2ccc(F)cc2)c(=O)c2ccc(C)nc21`, for which the inhibition was 5%. In the case of `CCOC(=O)N1CCN(c2nc(-c3ccc(Cl)cc3)cs2)CC1`, the inhibition was 0%. Consider `CS(=O)(=O)N1CCC(C(=O)NCCC2=CCCCC2)CC1`, for which the inhibition was 6%. On to `CC(C)n1c(=NC(=O)c2ccco2)c(C#N)cc2c(=O)n3ccccc3cc21`, for which the inhibition was 0%.

In the case of `Cc1ccc(NC(=O)CSc2nnc(CCCCCNC(=O)OC(C)(C)C)o2)c(C)c1`, the inhibition is 6%. On to `Fc1ccc(-c2cnc[nH]2)cc1`, for which the inhibition was 0%. Turning to `CC(C)OC(=O)CSc1nnc(-c2ccc(O)cc2)n1Cc1ccccc1`, the inhibition is 0%. As to `CCn1c(CCC(=O)Nc2nc3c(s2)CCCC3)nc2cc(S(=O)(=O)N(C)C)ccc21`, the inhibition is 3%.

As to `Cc1ccc2ncnc(NCCCN3CCOCC3)c2c1`, the inhibition was 1%.

With `c1cn2cc(CSC3CCCCC3)nc2s1`, the inhibition is 2%. On to `COc1ccc(Nc2ncc3c(n2)CC(c2ccc(OC)cc2)CC3=O)cc1` (stereo not given), for which the inhibition is 3%. Take `CC[C@H]1CN2CCc3cc(OC)c(OC)cc3[C@@H]2C[C@@H]1C[C@H]1NCCc2cc(OC)c(OC)cc21`: the inhibition is 0%. On to `CCCCN(Cc1cc2cc(OC)ccc2[nH]c1=O)C(=O)c1ccccn1`, for which the inhibition was 1%.

With `CC(C)CCNC(=O)Cn1c(NCCC(C)C)nc2c1c(=O)n(C)c(=O)n2C`, the inhibition is 0%. For the molecule `CCOC(=O)N1CCC(NC(=O)CN2C(=O)CCSc3ccccc32)CC1`, the inhibition is 0%.

For the origin of these results see PubChem BioAssay.
